TGFb SMAD3 inh – TGF-b pathway inhibition; HepG2 CAGA-GFP TGF-b/SMAD3 reporter, GFP fluorescence, 18 h; TGF-beta stimulated, 500 pg/mL final; Potency, µM (top dose mostly 46.1 µM), for the others: at the top dose activity, negative = inhibition, actives largely listed as inhibitors; 410,000 compounds, 1.2% hits; further: on the % scale 0 is the no-effect control and ±100 the full control effect; nearly all actives have a fitted effect of over 65% in size
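HEPG2 CAGA-GFP, 1000 cells/well; 2 h settle, 37 C; cpd via pin tool; TGF-b 500 pg/mL final; 18 h, 37 C; GFP imaging ex488/em500-530; %Activity normalised to -TGF-b and +DMSO controls; CRC fit, curve class.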
DT40 TDP1 CPT – growth inhibition of DT40 Tdp1-/-;hTDP1 cells with camptothecin (screen for TDP1 inhibitors); chicken DT40 Tdp1-/-;hTDP1 cells + 20 nM CPT, ATP luminescence, 48 h; AID 686979; 420,000 compounds, 12% hits; Potency, µM (top dose mostly 46.2 µM), inactives show at the top dose activity change, negative = growth inhibition, hits mostly inhibitors; further: on the % scale 0 is the no-effect control and ±100 the full control effect; nearly all actives have a fitted effect of over 55% in size
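Chicken DT40 Tdp1-/- cells complemented with human TDP1, 400 cells/well, exposed to compounds plus 20 nM camptothecin for at least 48 h at 37 C; viability read as ATP content by CellTiter-Glo luminescence.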
ATXN2 expr inh – reduces ATXN2 reporter expression in HEK-293 cells. AID 1745845. Potency, µM (series often up to 57 µM), for the others: at the highest dose activity change, negative = inhibition, most hits filed as inhibitors. 360,000 compounds, 0.72% hits. HEK-293 ATXN2-luciferase reporter, luminescence, 24 h; further: on the % scale 0 is the no-effect control and ±100 the full control effect; nearly all actives have a fitted effect of over 55% in size
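ATXN2-luciferase reporter cells (luciferase flanked by upstream and downstream ATXN2 gene portions) were treated 24 h at 37 °C with compounds at up to 57 uM. SteadyGlo luminescence gave expression; GF-AFC fluorescence gave viability.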
S2 tox – reduces viability in counter-screen for ATXN expression inhibitors. S2 cells (HEK-293 line with an ATXN2-luciferase reporter) viability, CellTiter-Fluor protease fluorescence, 24 h. Potency, µM (doses to about 56.7 µM), most hits filed as cytotoxic. 400,000 compounds, 0.49% hits. AID 651635; further: nearly all actives have a fitted effect of over 40% in size
HepG2 tox – kills HepG2 cells in TGF-b inhibitor counter-screen; HepG2 CAGA-GFP viability, ATP luminescence, 18 h; Potency, µM (series often up to 46.1 µM), inactives show top-dose activity change, negative = cytotoxicity, actives largely listed as cytotoxic; 410,000 compounds, 0.76% hits
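HepG2 CAGA-GFP cells (1000/well, DMEM with 1% FBS) received compound, then TGF-beta at 500 pg/mL final, and were incubated 18 hours at 37 degrees C. Viability was read by CellTiter-Glo luminescence. Media-only wells were set as complete cell-killing and DMSO as no toxicity.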
DT40 TDP1 no CPT – qHTS for Inhibitors of human tyrosyl-DNA phosphodiesterase 1 (TDP1): qHTS in cells in absence of CPT; 420,000 compounds, 15% hits; Potency, µM (series often up to 46.2 µM), inactives show top-dose activity change, negative = growth inhibition, hits mostly inhibitors; DT40 Tdp1-/- hTDP1 cells, no CPT, ATP luminescence, 48 h; further: on the % scale 0 is the no-effect control and ±100 the full control effect; nearly all actives have a fitted effect of over 55% in size
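Growth kinetics read by CellTiter-Glo luminescence after ≥48 hr at 37 °C. Cells: DT40 Tdp1-/- stably carrying human TDP1, 400 per well, compound exposure in the absence of CPT (DMSO vehicle).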
* hit, by the source's call; i = inactive; ? = inconclusive; nt = not tested or not shown; ! = repeats disagree. Rows were chosen to be rich in hits. Some 17% of all compounds tested hit in one or more screens of this group. The call rests on the fitted dose curve; in most records, active means well fitted curve in the direction sought with a large enough effect; inconclusive means small, poorly fitted or top-dose-only effect, or another doubt; inactive means no such curve, though single readings can be large; an effect the other way counts as inactive or inconclusive. Potency means the concentration at half of the fitted maximal effect.

SMILES	TGFb SMAD3 inh	DT40 TDP1 CPT	ATXN2 expr inh	S2 tox	HepG2 tox	DT40 TDP1 no CPT
CCc1cc2cc(C)cc(C)c2nc1SCC(=O)Nc1cc(C)on1	1.2%	-6.0%	1.6%	i	-0.4%	23.2%
CCC1(c2ccc(Cl)cc2)NC(=O)N(CC(=O)NCc2ccc(F)cc2)C1=O (stereo not given)	-21.7%	?	-0.8%	i	-15.4%	16.4µM*
CN(Cc1ccco1)Cc1ccc(O)c2ncccc12	?	nt	-8.1%	i	-17.3%	nt
Oc1cccc(-c2nc(-c3cccs3)c(-c3cccs3)[nH]2)c1	14.1µM*	?	nt	nt	-85.8%	?
CC(C)(C)n1nnnc1C(c1ccccc1)N1CCN(C/C=C/c2ccccc2)CC1 (stereo not given)	-9.5%	?	-14.1%	?	-14.8%	?
NS(=O)(=O)c1cccc(NS(=O)(=O)c2ccc(/C=C/C(=O)O)cc2)c1	-1.3%	4.8%	2.3%	i	12.6µM*	-4.0%
COc1ccc(-c2cc3nc4n(c(=O)c3s2)CCC4)cc1	15.4%	14.6µM*	5.01µM*	i	-38.2%	?
COc1ccc2nc(-c3ccccc3)[nH]c(=O)c2c1	16.2%	-0.3%	7.7%	i	-30.6%	-10.6%
c1cnc2ccc(C(c3nnnn3C3CCCCC3)N3CCCCC3)cc2c1 (stereo not given)	-0.1%	-26.8%	-6.7%	i	-17.0%	?
O=C(Nc1nnc(C2CC2)o1)c1ccc(S(=O)(=O)N2CCCc3ccccc32)cc1	?	4.61µM*	15.8µM*	?	-6.3%	?
CCCn1c(NC(=O)C2CCN(C(=O)c3ccccc3C)CC2)nc2ccccc21	-27.4%	16.4µM*	-18.2%	i	-25.8%	?
COc1ccc(S(=O)(=O)Nc2cc(-c3cn4ccc(C)cc4n3)ccc2C)cc1OC	-21.1%	16.4µM*	-0.8%	?	-23.3%	16.4µM*
CCCn1c(=O)c2sccc2n2c(CCCC(=O)N3CCN(c4cccc(Cl)c4)CC3)nnc12	?	?	nt	nt	-7.0%	11.6µM*
CCOc1ccc(CCNC(=O)CCn2c(=O)c3cccn3c3ccc(F)cc32)cc1OCC	-17.3%	?	nt	nt	-28.5%	13µM*
Nc1nc(NCCCN2CCOCC2)nc(Nc2cccc(F)c2)c1[N+](=O)[O-]	?	?	?	?	-28.9%	?
Cc1cccc(C(=O)N=c2sccn2C)c1[N+](=O)[O-]	2.5%	?	31.4%	i	-0.9%	-27.4%
Cc1cc(C)n(-c2nc3ccccc3nc2N2CCN(S(=O)(=O)c3ccc(F)c(C)c3)CC2)n1	-22.2%	23.1µM*	0.4%	?	5.4%	?
O=C(CN1CCOCC1)Nc1ccc(NC(=O)c2ccccc2F)cc1	3.8%	-10.8%	10.4%	i	-1.7%	-17.4%
O=C(Nc1ccc(C2CC2(Cl)Cl)cc1)c1ccccc1Br (stereo not given)	?	18.4µM*	37.9%	i	-20.1%	13µM*
CN(C)CCN(C(=O)c1ccc2c(c1)OCCO2)c1nc2ccc(Cl)cc2s1	3.9%	?	-3.1%	i	-5.1%	?
CCOC(=O)Cc1csc(NC(=O)C(NC(=O)C2CCC(C)CC2)C(C)C)n1 (stereo not given)	-18.0%	?	nt	?	-22.6%	8.2µM*
Cc1ccc(-c2nc(Nc3ccc(N4CCOCC4)cc3)c3ccccc3n2)cc1	?	?	-41.8%	nt	-39.3%	23.1µM*
CCOC(=O)C(=CNc1ccc(C)cc1C)C(=O)OCC	-3.8%	?	-1.6%	i	-25.7%	16.4µM*
CCCC(c1c(C)n(C)n(-c2ccccc2)c1=O)c1c(C)n(C)n(-c2ccccc2)c1=O	-6.0%	-100.4%	-1.3%	i	11.2µM*	-100.6%
Cc1ccc(S(=O)(=O)c2c(C)cc(C)nc2N2CCCCC2)cc1	6.3%	23.1µM*	-12.4%	i	-17.5%	18.4µM*
SMILES	TGFb SMAD3 inh	DT40 TDP1 CPT	ATXN2 expr inh	S2 tox	HepG2 tox	DT40 TDP1 no CPT
CCCOc1ccccc1NC(=O)CC1Nc2ccccc2NC1=O (stereo not given)	-19.0%	-8.6%	-25.2%	i	1.1%	-18.4%
Cc1ccccc1N(CC(=O)NCc1ccc2c(c1)OCO2)C(=O)C1CSC(=O)C1 (stereo not given)	-6.0%	3.3%	-7.2%	i	-3.4%	-21.5%
O=C1CCc2ccc(OCCCCN3CCN(c4cccc(Cl)c4Cl)CC3)cc2N1	1.0%	16.4µM*	-27.8%	i	-12.7%	14.6µM*
O=C(NC(=S)Nc1cc([N+](=O)[O-])ccc1O)c1cccnc1	-29.8%	20.6µM*	nt	i	-19.6%	25.9µM*
CC(C)N1C(=O)/C(=C\c2nc3ccccc3c(=O)n2-c2ccccc2)c2ccccc21	-14.8%	23.1µM*	?	?	-21.7%	16.4µM*
O=C(NCc1ccc2c(c1)CCN2C(=O)c1ccccc1)c1ccc(Br)o1	33.0%	?	nt	nt	-0.1%	?
COc1ccc2c(c1)-c1nc(-n3ncc(C(=O)N(C)CC4CCCN(C)C4)c3C3CC3)ncc1CC2 (stereo not given)	nt	16.0%	nt	i	nt	-11.5%
COc1ccc(NS(=O)(=O)c2cc3c(cc2C)N(C)CCO3)cc1	0.8%	?	4.6%	i	-7.8%	?
CN(Cc1nc(-c2ccc(C(F)(F)F)cc2)no1)C1CCOCC1	-17.9%	-16.3%	-3.0%	i	-2.6%	-0.6%
CCOC(=O)c1nnn(CC(=O)NC(=O)Nc2cccc(CC)c2)c1C(=O)OCC	?	?	2.5%	i	11.2µM*!	-6.1%
Oc1ccc(-c2nc(-c3ccc(O)c(O)c3)cs2)cc1	?	8.2µM*	54.1%	?	-22.0%	8.2µM*
CCS(=O)(=O)c1ccc2oc(Nc3ccc(OC)cc3)nc2c1	-0.4%	13.9%	2.0%	i	18.6%	-19.3%
O=C(Nc1nnc(C2=COCCO2)o1)c1cccc(C(F)(F)F)c1	-6.4%	25.9µM*	-22.0%	?	1.1%	14.6µM*
Cc1cccc(NC(=O)CCC(=O)Nc2nnc(C(F)(F)F)s2)c1	3.3%	9.6%	-12.4%	i	-16.0%	5.2%
CC(NC(=O)c1ccc([N+](=O)[O-])cc1[N+](=O)[O-])c1ccc(-c2ccccc2)cc1 (stereo not given)	10.0%	13µM*	-15.2%	i	-19.9%	13µM*
CCOc1ccccc1C(=O)NCC(=O)Nc1ccc(-c2ccccc2)cc1	8.9%	-1.6%	10.7%	i	2.8%	?
C=CCCCCCCCCC(=O)NNC1=CC(=O)CC(C)(C)C1	-13.7%	?	-13.3%	i	-2.6%	-34.1%
O=C(O)c1ccc(N/N=C/C2=C(N3CCOCC3)C(=C\c3ccccc3)/CC2)cc1	?	?	8.8%	i	-39.0%	20.6µM*

Assay outcomes (PubChem)
